Assay outcomes (PubChem)
The sample as a whole holds a higher share of hits than the screen did.
BAP1 block = blocks human BAP1 ubiquitin-AMC hydrolysis; Q92560; recombinant BAP1, Ub-AMC hydrolysis fluorescence kinetic; stronger effect = lower value; AID 436; 0.48% of 72,000 active; calls only at 20 µM;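 active means activity remaining at or below 50% of control, provided the compound also passes the data quality filters; inactive means the rest, including low values that fail the filters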
hDAT+cocaine = changed human dopamine transporter uptake under cocaine IC80; 1.3% of 110,000 active; AID 449768; B-score at 10 µM; LLC-PK1 hDAT cells, [14C]-dopamine uptake with cocaine IC80; actives deviate in either direction;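 active means Z score or B-score, a plate-position-corrected score, falls beyond the plate's 99.7% confidence bounds, in either direction; inactive means both scores lie inside the 99.7% bounds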
D1 allo mod = allosteric modulators of human D1 dopamine receptor; B-score at 10 µM; HEK293 D1, CRE-luciferase, dopamine EC30 potentiation; actives deviate in either direction; P21728; 5.9% of 58,000 active;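 active means luminescence count or its row- and column-corrected plate score outside the 99.7% band of the plate's sample wells, on either side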
Target sequence (P21728 whole entry, looked up): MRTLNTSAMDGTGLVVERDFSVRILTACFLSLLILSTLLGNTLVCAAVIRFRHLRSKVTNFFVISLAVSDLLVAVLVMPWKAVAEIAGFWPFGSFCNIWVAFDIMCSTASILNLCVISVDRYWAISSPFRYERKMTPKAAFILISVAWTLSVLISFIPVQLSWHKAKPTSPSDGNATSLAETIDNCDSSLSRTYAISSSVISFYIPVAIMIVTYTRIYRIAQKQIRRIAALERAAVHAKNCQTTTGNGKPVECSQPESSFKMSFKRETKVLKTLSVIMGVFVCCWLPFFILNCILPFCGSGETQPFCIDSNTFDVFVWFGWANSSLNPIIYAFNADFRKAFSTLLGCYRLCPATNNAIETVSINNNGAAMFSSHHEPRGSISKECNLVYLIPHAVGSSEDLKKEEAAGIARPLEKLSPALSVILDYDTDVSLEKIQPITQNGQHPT
D1 PAM confirm = D1 receptor (human) allosteric modulation, confirmed; shares compounds with D1 allo mod; HEK293 D1 CRE-luciferase, dopamine EC30 potentiation; stronger effect = higher value; luminescence at 10 µM; 88% of 2,200 active;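 active means luminescence in either of two replicates above the same-plate mean plus 3 SD of the low-dose dopamine control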
D1 no dopamine = secondary test of D1 modulators: activity without dopamine | 0.8% of 1,900 active | HEK293 D1 CRE-luciferase, luminescence, no dopamine; stronger effect = higher value | AID 646 | luminescence at 10 µM | shares compounds with D1 allo mod; in the data active means luminescence above about 3900
Isoprot counter = isoproterenol response counter-screen activity for D1 modulators; luminescence at 10 µM; AID 647; shares compounds with D1 allo mod; 63% of 2,200 active; HEK293 D1 CRE-luciferase, isoproterenol EC30 counter-screen; stronger effect = higher value;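 active means luminescence in either replicate above plate mean of wells with a partly effective reference agonist dose plus 3 SD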;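 further: isoproterenol raises cAMP through native beta-adrenoceptor Gs so signal bypasses D1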
Each line names hits and unclear results; the compound was inactive in the other large screens (follow-up assays come after a bar, where shown).

CCOC(=O)c1cc2c(cn1)[nH]c1ccccc12	D1 allo mod 16 | D1 PAM confirm 15472 | D1 no dopamine inactive | Isoprot counter 3188
Cc1nn(Cc2ccccc2)c(C)c1C(=O)OCC(=O)Nc1ccccc1SCC#N	D1 allo mod 4.2 | D1 PAM confirm 8752 | Isoprot counter 3224
CCOC(=O)c1cncn1C(C)c1ccccc1 (configuration not stated)	none (no result: BAP1 block)
CCCCc1nc2ccccc2c(=O)n1-c1ccc(O)cc1	D1 allo mod 3.7 | D1 PAM confirm 8012 | D1 no dopamine inactive | Isoprot counter 3840
Cc1cc(NC(=O)COC(=O)c2c(C)nn(Cc3ccccc3)c2C)no1	none (no result: BAP1 block, D1 allo mod)
CCCCc1nc2ccccc2c(=O)n1-c1ccccc1[N+](=O)[O-]	none (no result: BAP1 block, D1 allo mod)
CC1CN(c2ccc([N+](=O)[O-])cc2)CCN1 (configuration not stated)	none (no result: hDAT+cocaine, D1 allo mod)
CCCCn1c(O)c(C(CC)=Nc2ccc(C(=O)O)cc2)c(=O)[nH]c1=O	none
Cc1c(Cl)c([N+](=O)[O-])nn1CC(=O)Nc1ccc(Cl)cc1C(=O)c1ccccc1	none (no result: hDAT+cocaine, D1 allo mod)
CCOC(=O)c1c(C)n(Cc2ccco2)c2ccc(OC)cc12	D1 allo mod 3.9 | D1 PAM confirm inactive | D1 no dopamine inactive | Isoprot counter inactive
COC(=O)c1c(C)n(Cc2ccco2)c2ccc(O)cc12	none (no result: BAP1 block, D1 allo mod)
